Screens: PubChem BioAssay, National Center for Advancing Translational Sciences (NCATS)
Shown are actives, neighbours in structure and some others; about 6.3% of the full set was active somewhere.
TGFb SMAD3 inh: blocks TGF-b signaling; HepG2 CAGA-GFP TGF-b/SMAD3 reporter, GFP fluorescence, 18 h; TGF-beta stimulated, 500 pg/mL final; Potency, µM (series often up to 46.1 µM), most hits filed as inhibitors; 410,000 tested, 1.2% active; AID 588855; note: nearly all actives have a fitted effect of over 65% in size
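HEPG2 CAGA-GFP reporter cells (1000/well, DMEM with 1% FBS) received compounds, then recombinant TGF-beta at 500 pg/mL final for 18 hours at 37 degrees C. Per-cell GFP summed per well was normalised to unstimulated and stimulated DMSO controls before curve fitting.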
RORg inh: inhibitors of mouse ROR gamma transcriptional activity; Potency, µM (top dose mostly 53.6 µM), most hits filed as inhibitors; AID 2551; P51450; Drosophila S2 Gal4-RORgamma UAS-luciferase reporter, 20 h; 310,000 tested, 5.4% active; note: nearly all actives have a fitted effect of over 60% in size
Target sequence (P51450 whole entry, looked up, the tested form may be a part): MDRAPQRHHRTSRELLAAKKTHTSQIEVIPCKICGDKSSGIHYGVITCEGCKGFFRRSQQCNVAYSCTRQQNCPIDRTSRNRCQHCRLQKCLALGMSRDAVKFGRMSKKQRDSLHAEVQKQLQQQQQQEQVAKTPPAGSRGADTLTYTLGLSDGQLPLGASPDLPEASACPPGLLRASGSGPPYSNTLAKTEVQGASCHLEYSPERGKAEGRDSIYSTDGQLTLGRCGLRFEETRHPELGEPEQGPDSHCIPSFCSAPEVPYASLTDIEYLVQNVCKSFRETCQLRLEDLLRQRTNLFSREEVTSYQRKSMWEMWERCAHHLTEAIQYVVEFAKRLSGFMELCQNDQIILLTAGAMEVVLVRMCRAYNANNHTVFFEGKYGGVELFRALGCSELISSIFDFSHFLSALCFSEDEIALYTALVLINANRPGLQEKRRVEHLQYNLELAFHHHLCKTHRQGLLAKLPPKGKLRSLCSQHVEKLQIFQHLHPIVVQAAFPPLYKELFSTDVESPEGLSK
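Drosophila S2 cells stably expressing Gal4-DBD/mouse RORγ fusion under metallothionein promoter plus UAS-luciferase; compound 1 h, then 700 uM CuSO4 induction for 20 h at ambient temperature; inhibition read as reduced luminescence.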
HepG2 tox: HepG2 cytotoxicity, counter-screen for TGF-b inhibitors; 410,000 tested, 0.76% active; HepG2 CAGA-GFP viability, ATP luminescence, 18 h; Potency, µM (series often up to 46.1 µM), hits mostly cytotoxic
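CellTiter-Glo luminescence gave cytotoxicity after 18 hours at 37 degrees C. The cells were HepG2 CAGA-GFP in 1% FBS DMEM, stimulated with 500 pg/mL TGF-beta after compound addition. %Activity was normalised to no-cell wells (complete cell-killing) and DMSO (no toxicity), and curves were fitted and classified.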
VP16 counter: Gal4-VP16 reporter inhibition counter-screen; 310,000 tested, 3.5% active; Potency, µM (top dose mostly 53.6 µM), usual class: inhibitors; Drosophila S2 Gal4-VP16 UAS-luciferase, luminescence, 20 h;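 note: Gal4-VP16 expression switched on by copper sulfate through the metallothionein promoter; nearly all actives have a fitted effect of over 50% in size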
ATXN2 expr inh: ATXN2 expression inhibition; 360,000 tested, 0.72% active; AID 1745845; HEK-293 ATXN2-luciferase reporter, luminescence, 24 h; Potency, µM (titrated, usually from 57 µM), most hits filed as inhibitors; note: nearly all actives have a fitted effect of over 55% in size
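ATXN2-luciferase reporter cells (luciferase flanked by upstream and downstream ATXN2 gene portions) were treated 24 h at 37 °C with compounds at up to 57 uM. SteadyGlo luminescence gave expression; GF-AFC fluorescence gave viability.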
S2 tox: cell viability loss in ATXN counter-screen; S2 cells (HEK-293 line with an ATXN2-luciferase reporter) viability, CellTiter-Fluor protease fluorescence, 24 h; Potency, µM (doses to about 56.7 µM), hits mostly cytotoxic; 400,000 tested, 0.49% active; note: nearly all actives have a fitted effect of over 40% in size
Hits are given with their value; 0 = inactive; ? = inconclusive; - = not tested or not shown; [ ] = remark or other dose. Calls come from the whole dose curve; as a rule, active = well fitted curve in the direction sought with a large enough effect; inconclusive = small, poorly fitted or top-dose-only effect, or another doubt; inactive = no such curve, though single readings can be large; an effect the other way counts as inactive or inconclusive.

SMILES	TGFb SMAD3 inh	RORg inh	HepG2 tox	VP16 counter	ATXN2 expr inh	S2 tox
CCSc1nnc(NC(=O)CN(C)S(=O)(=O)c2ccc(F)cc2)s1	0	0	0	0	0	0
O=C(Nc1cc(Cl)cc(Cl)c1)c1cnn2c1NC(=C1CC1)C=C2C(F)F	0	-	0	-	-	-
CC(C)c1cc(-c2n[nH]c(=S)n2Cc2ccccc2)cs1	0	0.562µM	0	?	0	0
CC(C)C[C@H](NC(=O)c1nc[nH]c1C(=O)NCC(=O)OCc1ccccc1)C(=O)OCc1ccccc1	?	0	0	?	0	0
O=C(NC(=S)Nc1ccc(CN2CCOCC2)cc1)c1ccc2c(c1)OCCO2	?	?	0	?	0	0
OC(c1ccc(Cl)cc1)c1ncc(-c2ccccc2Cl)[nH]1 (centres undefined)	0	-	0	-	0	0
O=C(N/N=C\c1ccc(Sc2ccccn2)o1)c1cccc(F)c1	0	10µM	0	0	0	0
Cc1ccc(OCc2n[nH]c(=S)n2-c2ccc(Cl)cc2)cc1	0	0[1.91 µM]	0	3.2µM	0	0
Cc1cccc(C(C)C)c1NC(=O)C(C)OC(=O)Cn1cnc2c1c(=O)n(C)c(=O)n2C (centres undefined)	0	-	0	-	0	0
Cc1ccc(-c2cnc(C3CC3)o2)cc1S(=O)(=O)Nc1ccccc1	0	0	0	0	-	?
CCCS(=O)(=O)NC(=O)C1(C)CCN(C(=O)c2cc(C)oc2C)C1 (centres undefined)	0	-	0	-	0	0
COc1cc([N+](=O)[O-])ccc1N/C=C/C(=O)c1cccs1	0	8.9µM	0	8.9µM	0	0
O=C(O)CN=C(Nc1cc(Cl)cc(Cl)c1)NC(c1ccccc1)c1ccccc1	-	-	-	-	0	?
CCc1ccc(-c2cc(C)no2)cc1S(=O)(=O)NCCN1CCC(C)CC1	0	0	0	0	0	0
CCOC(=O)C(C)Sc1nnc(NC(=O)c2ccc3c(c2)OCO3)s1 (centres undefined)	0	10µM	0	0	0	0
CCN(CC)c1ccc(/C=N/N=C(N)N)c(O)c1	?	0	0	0	0	0
Cc1ccc(S(=O)(=O)/N=C2/C=C(Sc3ncn[nH]3)C(=O)c3ccccc32)cc1	1µM	3.55µM	2µM	3.55µM	?	?
S=c1[nH]nc(C2CCCCC2)n1/N=C/c1ccccc1	0	8.9µM	0	?	0	0
O=C(NCc1ccc(F)cc1)C1CCCCN1S(=O)(=O)c1ccc(F)cc1 (centres undefined)	0	-	0	-	0	0
Cc1cccc(-n2cc(-c3ccccc3)c3c(NN4CCOCC4)ncnc32)c1	0	6.3µM	0	?	0	0
COc1ccc(NC(=S)Nc2ncccc2C)c(OC)c1	?	3.2µM	0	10µM	0	0
CSc1nc(=O)[nH]c2nc[nH]c12	0	-	0	-	-	-
COc1ccc(C(=O)NC(=S)Nc2ccc(CN3CCOCC3)cc2)cc1Br	11µM	7.1µM	0	18µM	-	?
CC1(C)OC(=O)C2(Cc3cc(C(F)(F)F)ccc3N3CCCCC32)C(=O)O1 (centres undefined)	0	-	0	-	-	-
CN(CC(=O)Nc1ccccc1Br)C(=O)c1ccc(-c2ccc(Cl)cc2)o1	0	?	0	5.62µM	0	0
SMILES	TGFb SMAD3 inh	RORg inh	HepG2 tox	VP16 counter	ATXN2 expr inh	S2 tox
CC(C)(C)c1ccc(-n2ncc3c2CCCC3NC(=O)C2(C(N)=O)CC2)cc1 (centres undefined)	0	?	0	2.5µM	0	0
C/C(=N\Nc1nc(C)cc(C)n1)c1ccc(N2CCOCC2)cc1	?	11µM	0	0	0	?
O=C(Nc1ccc(S(=O)(=O)N2CCCCC2c2cccnc2)cc1)c1ccc(Br)cc1 (centres undefined)	0	-	0	-	14µM	11µM
CC(C1CC2CCC1C2)N1CC(O)=C(c2nc3ccccc3[nH]2)C1=N (centres undefined)	0	8.91µM	0	?	0	0
CC(NC(=S)Nc1ccc(Cl)cc1)C(c1ccccc1)N1CCOCC1 (centres undefined)	0	6.31µM	0	6.31µM	0	0
CNCc1ccccc1Sc1cc(O)ccc1O	?	16µM	0	?	?	?
O=c1c2ccccc2nc2n1CCc1ccc(Br)cc1-2	0	-	0	-	0	0
CCOc1ccc(-c2c(C(=O)N/N=C/c3ccsc3)nnn2-c2nonc2N)cc1	0	0	0	?	0	0
COc1ccccc1/C=C\C=N\NC(=O)c1ccco1	?	?	0	?	0	?
COc1ccc(-n2c(=O)c3c(c4cc(OC)ccc4n3C)n(Cc3ccc(F)cc3Cl)c2=O)cc1	0	-	0	-	0	0
Cc1cc(C)c(S(=O)(=O)c2cccc(C)c2C)c(=O)[nH]1	0	0	0	0	0	0
Clc1ccc(/C=C/c2nc3ccccc3[nH]2)c(Cl)c1	?	?	0	7.1µM	?	0
Cn1c(=S)c2[nH]c(SCCN3CCCC3)nc2n(C)c1=O	?	1µM	0	?	-	0
Cc1ccc2nc(-c3ccc(C)c(NC(=O)COc4ccccc4Cl)c3)oc2c1	0	-	0	-	-	-
CCCn1cc(S(=O)(=O)c2ccc(OC)cc2)c(=O)c2cc(F)c(N3CCCCCC3)cc21	0	-	0	-	-	-
Cc1cccc(NC(=S)NC2CCCC2)n1	?	0.35µM	0	2.8µM	-	?
O=C(NCCc1ccc(Cl)cc1)C1COc2ccccc2C1 (centres undefined)	0	-	0	-	0	?
CN1CCN(C(=O)c2ccc(-c3cccs3)s2)CC1	0	?	0	?	0	0
C=CCc1ccc(O)c(-c2ccc(O)c(CC=C)c2)c1	?	?	0	22µM	?	-
CN1/C(=C\C(=S)NC(=O)c2cccc(Br)c2)C(C)(C)c2ccccc21	?	?	0	6.3µM	?	?
